Abeta rescue – A-beta toxicity reversal in yeast | yeast expressing A-beta42, growth rescue, OD600, 48 h; response scale: 0% DMSO, 100% iron-clioquinol control | Potency, µM (series often up to 46.1 µM), most hits filed as activators | 410,000 tested, 0.063% active; note: nearly all actives have a fitted effect of over 55% in size
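Yeast A-beta toxicity model in growth medium with pinned compounds, 48 h at 30 C; growth read as absorbance at 600 nm. Normalized to FeCl3/clioquinol equimolar mix (positive) and DMSO (negative).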
TDP43 rescue – inhibitors of TDP-43 toxicity in yeast. TDP-43 expressing yeast growth rescue, BacTiter-Glo, 24 h. Potency, µM (highest dose often 46.1 µM), for inactives: top-dose growth rescue (activation), most hits filed as activators. 410,000 tested, 1.8% active; note: % of control where 0% means no effect; nearly all actives have a fitted effect of over 50% in size
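Yeast expressing TDP-43 (pregrown in raffinose, seeded at OD600=0.02 in galactose medium) exposed to compounds 24 hr at 30 deg C. Growth read by BacTiter-Glo luminescence; rescue of toxicity appears as increased signal.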
FUS yeast rescue – rescues growth of FUS-expressing yeast | S. cerevisiae FUS-expressing, growth rescue, OD600, 24 h | 390,000 tested, 0.24% active | Potency, µM (titrated, usually from 76.6 µM), actives largely listed as activators | AID 1347120;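 note: plate controls were DMSO vehicle for no effect and reference control for full effect; nearly all actives have a fitted effect of over 55% in size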
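Read-out: OD at 600 nm after 24hr at 30C, reporting rescue of FUS-induced yeast toxicity. Cells at OD 0.005 in galactose (2%) minimal medium; compounds tested in a dilution series; CP55940 titration from 92uM final as control.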
aSyn rescue – inhibitors of alpha-synuclein toxicity in yeast. Yeast expressing alpha-synuclein, growth rescue, BacTiter-Glo, 24 h. Potency, µM (top dose mostly 46.1 µM), without a hit: at the top dose growth rescue (activation), most hits filed as activators. 370,000 tested, 0.14% active. AID 652106; note: % of control where 0% means no effect; nearly all actives have a fitted effect of over 65% in size
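Readout is rescue of growth in alpha-synuclein-expressing yeast, so inhibitors of toxicity appear as activators. Growth after 24 hr at 30 deg C in galactose medium is quantified by luminescence.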
Mito fusion yeast – mitochondrial division inhibition or fusion activation; Potency, µM (highest dose often 46.1 µM), without a hit: top-dose growth rescue (activation), most hits filed as activators; 320,000 tested, 0.23% active; AID 485298; S. cerevisiae fusion-defective mutant growth rescue, CellTiterGlo 48 h; note: % of control where 0% means no effect; nearly all actives have a fitted effect of over 45% in size
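Read-out: ATP-based luminescence (CellTiterGlo, 10 min ambient) reporting growth of fusion-defective ts yeast after 48 hours at 37C on glycerol/ethanol YPEG medium in the presence of compound.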
The depositor's hits bear a star. Hits are enriched below; roughly 2.2% of the tested compounds scored in any of these assays. Calls come from the whole dose curve; as a rule, active = well fitted curve in the direction sought with a large enough effect; inconclusive = small, poorly fitted or top-dose-only effect, or another doubt; inactive = no such curve, though single readings can be large; an effect the other way counts as inactive or inconclusive. Potency is the fitted concentration of half-maximal effect.

Screening Cc1cccc(N2CC(C(=O)Nc3nnc(SCC(=O)N4CCOCC4)s3)CC2=O)c1 (stereo not given) returned Abeta rescue inactive, TDP43 rescue -11%, FUS yeast rescue 18µM*, aSyn rescue -10% and Mito fusion yeast 1%.
Screening COc1cccc(N(C)C(=O)[C@@H](C2CC2)[C@@H](O)c2ccc(C(C)=O)cc2)c1 returned FUS yeast rescue inactive.
`CCc1ccc(N2CC(c3nc4ccccc4n3Cc3ccccc3C)CC2=O)cc1` (stereo not given) gave Abeta rescue inactive, TDP43 rescue 28µM* and FUS yeast rescue inconclusive.
For O=C(CSCC(=O)N1CCCc2ccccc21)Nc1nc(-c2ccccc2)cs1 the results were Abeta rescue inactive, TDP43 rescue 11µM*, FUS yeast rescue inconclusive, aSyn rescue -17% and Mito fusion yeast 18µM*.
CCCc1ccc(-c2ccc(/C=C/C(=O)O)cc2)nc1 was read as Abeta rescue inactive, TDP43 rescue 4%, aSyn rescue 19% and Mito fusion yeast inconclusive.
Screening O=C(O)c1ccc(Nc2ccc(Cl)c(Cl)c2)c([N+](=O)[O-])c1 returned Abeta rescue inactive, TDP43 rescue 19%, FUS yeast rescue inactive, aSyn rescue 2% and Mito fusion yeast 14µM*.
`S=C(Nc1ccc(Cl)c(Cl)c1)NC1CCCCC1` gave Abeta rescue inactive, TDP43 rescue -2%, FUS yeast rescue inactive, aSyn rescue -16% and Mito fusion yeast 23%.
COc1ccc(C(=O)N2CC3(CC(c4cccc(NC(=O)COc5ccc(Cl)cc5)c4)=NO3)C[C@@H]2C(N)=O)cc1 (stereo not given in full) was read as Abeta rescue inactive, TDP43 rescue 4%, FUS yeast rescue 35µM*, aSyn rescue 2% and Mito fusion yeast 15%.
For COc1ccc(NC(=O)c2ccco2)cc1NC(=O)c1ccc(OC(C)C)cc1 the results were Abeta rescue inactive, TDP43 rescue 14µM* and FUS yeast rescue inconclusive.
`O=[N+]([O-])c1ccc(CNc2ccc(F)cc2)s1` gave Abeta rescue inconclusive, TDP43 rescue 13µM*, FUS yeast rescue inactive, aSyn rescue 3% and Mito fusion yeast 0%.
`CCOC(=O)C1C(=O)C=C(c2ccc([N+](=O)[O-])cc2)CC1c1ccccc1` (stereo not given) gave Abeta rescue inactive, TDP43 rescue 20µM*, FUS yeast rescue inactive, aSyn rescue 9% and Mito fusion yeast inconclusive.
`COc1ccccc1C(=O)Nc1ccc(Br)cc1C` gave Abeta rescue inactive, TDP43 rescue 18µM*, FUS yeast rescue inactive, aSyn rescue 4% and Mito fusion yeast 17%.
For C#CCOCCOCCOCCNc1nc(N2CCN(C(=O)CCCCCCCCCCNC(=O)[C@H](CCCCN)n3cc(C[C@@H](C)CC)nn3)CC2)nc(N2CCN(C(=O)CCCCCCCCCCNC(=O)[C@H](CCCN=C(N)N)n3cc(C[C@@H](C)CC)nn3)CC2)n1 the results were Abeta rescue inactive, TDP43 rescue -84%, FUS yeast rescue 10µM*, aSyn rescue -62% and Mito fusion yeast -2%.
Screening C(=N\Nc1nc(-c2ccccn2)nc2ccccc12)/c1ccccc1 returned aSyn rescue 13µM* and Mito fusion yeast -4%.
Screening CCc1cccc(-n2nnc(-c3nc(-c4ccccc4Cl)no3)c2N)c1 returned Abeta rescue inactive, TDP43 rescue 0% and FUS yeast rescue inactive.
CCOc1cc(C(=O)NCc2nc(-c3cccc(C)c3)no2)cc(OCC)c1OCC was read as Abeta rescue inactive, TDP43 rescue -3% and FUS yeast rescue inactive.
`COC(=O)c1cn(CCOc2ccccc2OC)c2ccccc12` gave Abeta rescue inactive, TDP43 rescue inconclusive, FUS yeast rescue inactive, aSyn rescue 15% and Mito fusion yeast 3%.
`COc1ccc(C2=CC(=O)CC(c3ccc(F)cc3)C2)cn1` (stereo not given) gave Abeta rescue inactive, TDP43 rescue 18µM*, FUS yeast rescue inactive and aSyn rescue 6%.
`CCCCNC(=O)C1(C(=O)c2ccc(OC)cc2)CC(C(=O)OCC)=NO1` (stereo not given) gave FUS yeast rescue inactive.
Screening Fc1cccc2sc(N3CCCCC3)nc12 returned Abeta rescue inactive, TDP43 rescue 4%, FUS yeast rescue inactive, aSyn rescue 8% and Mito fusion yeast 1%.
`O=C(NCc1ccco1)c1ccc2c(c1)N(Cc1ccccc1)C(=O)c1ccccc1S2` gave Abeta rescue inactive, TDP43 rescue 15% and FUS yeast rescue 32µM*.
O=C1CCC[C@H]2Cc3nc4ccccc4cc3C[C@]23CCCN13 was read as FUS yeast rescue inactive.
For COC(=O)c1ccc2nc3c(cc2c1)[C@@H]1CCN2C(=O)CCC[C@H](C3)[C@H]12 the results were Abeta rescue inactive, TDP43 rescue 17%, FUS yeast rescue inactive and aSyn rescue -1%.
For COc1ccc(-c2nnc3sc(COc4ccccc4)nn23)cc1 the results were Abeta rescue inactive, TDP43 rescue 2.8µM*, FUS yeast rescue inactive, aSyn rescue 7% and Mito fusion yeast 5%.
`O=C(N=c1ccn(-c2nc3ccccc3nc2NS(=O)(=O)c2ccccc2)cc1)c1ccccc1Cl` gave TDP43 rescue 7%, FUS yeast rescue 25µM*, aSyn rescue -1% and Mito fusion yeast 3%.
`Cc1cccc(C(=O)NC(=S)NNC(=O)c2ccc(Cl)cc2)c1` gave Abeta rescue 3.2µM*, TDP43 rescue inconclusive, aSyn rescue inconclusive and Mito fusion yeast -13%.
N#Cc1nc(COc2ccc(Cl)cc2)oc1NCc1ccc2c(c1)OCO2 was read as Abeta rescue inactive, TDP43 rescue 4%, FUS yeast rescue inactive, aSyn rescue -3% and Mito fusion yeast 27%.
`Cc1ccc(C(=O)NCC#N)cc1` gave Abeta rescue inactive, TDP43 rescue -1%, FUS yeast rescue inactive, aSyn rescue -1% and Mito fusion yeast -9%.
For Cc1cc(C(=O)C(=O)O)c(C)n1-c1ccc(Cl)cc1 the results were Abeta rescue inactive, TDP43 rescue -22%, FUS yeast rescue inactive, aSyn rescue 0% and Mito fusion yeast -5%.
`Cn1c(CCNC(=O)c2ccco2)nc2cc(NC(=O)COc3ccc(Cl)cc3)ccc21` gave Abeta rescue inactive, TDP43 rescue 0% and FUS yeast rescue inactive.
`Cc1ccccc1NCC(=O)N/N=C/c1ccc[nH]1` gave FUS yeast rescue inactive.
Screening Cc1cccc(NC(=O)C2CCCN(S(=O)(=O)c3cccc4nonc34)C2)c1C (stereo not given) returned Abeta rescue inactive, TDP43 rescue 7% and FUS yeast rescue inactive.
For CNC(=S)N1CCN(c2c(F)cc3c(=O)c(C(=O)O)cn(C4CC4)c3c2OC)CC1C (stereo not given) the results were Abeta rescue inactive, TDP43 rescue 4%, FUS yeast rescue inactive, aSyn rescue -5% and Mito fusion yeast 2%.
